The text below walks through data of article PMC8384837, “Expanding the binding specificity for RNA recognition by a PUF domain”.

Sequence of PUM1 PUF domain R4-DWS (Q14671 828-1176 N971D/H972W/Q975S): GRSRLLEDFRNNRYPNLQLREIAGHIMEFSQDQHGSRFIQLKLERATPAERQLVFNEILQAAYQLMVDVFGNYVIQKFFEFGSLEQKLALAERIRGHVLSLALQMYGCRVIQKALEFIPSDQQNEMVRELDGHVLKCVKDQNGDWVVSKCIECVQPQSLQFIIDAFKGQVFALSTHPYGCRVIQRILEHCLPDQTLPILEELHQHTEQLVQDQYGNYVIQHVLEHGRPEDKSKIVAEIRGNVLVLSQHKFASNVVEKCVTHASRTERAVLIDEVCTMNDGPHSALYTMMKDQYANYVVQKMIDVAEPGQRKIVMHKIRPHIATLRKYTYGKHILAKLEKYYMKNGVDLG
Sequence of PUM1 PUF domain R5-RHA (Q14671 828-1176 C1007R/R1008H/Q1011A): as the sequence (Q14671 828-1176 N971D/H972W/Q975S) above, with D144N, W145H, S148Q, C180R, R181H, Q184A counted along it

The target of one assay is PUM1 PUF domain R5-RHA (Homo sapiens, UniProt Q14671 828-1176, C1007R;R1008H;Q1011A). In words: yeast three-hybrid, YBZ-1, SC-Leu-His + 0.5 mM 3-AT, 4 days. The conditions noted are these: tags: N-Gal4 AD-HA kept; label: inside an RPR1-promoter hybrid RNA with tandem MS2 sites; ssRNA. In outline:
(§1)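 Pumilio-1 PUF domain libraries, randomized at the three base-contacting residues of each repeat, were co-expressed with matching RNA elements from a centromeric plasmid in strain YBZ-1, which carries a LexA–MS2 coat fusion and a HIS3 reporter. Transformants grew for four days on SC-Leu (input) or on SC-Leu-His + 0.5 mM 3-AT (selection), and the repeat regions were PCR-amplified and Illumina-sequenced. The interaction score is the log change in variant frequency from input to selection. That logarithm is base 2, with a pseudocount of 1 where a variant was absent.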
On to “GGCUAGAACUAGUGGAUCCCCCGGCGCCCGGCGGCUCGAGCCCGGGUAAGUGUCAAUAGUCUGCAUGCCGCCGGGCGCCAUGCCUGCAGGUCGACUCUAGAAAACAUG”, for which the binding signal is 5.53 log2 enrichment (interaction score).

Take “GGCUAGAACUAGUGGAUCCCCCGGCGCCCGGCGGCUCGAGCCCGGGUAAGUGUAAAUAGUCUGCAUGCCGCCGGGCGCCAUGCCUGCAGGUCGACUCUAGAAAACAUG”: the binding signal is 2.93 log2 enrichment (interaction score).

As to “GGCUAGAACUAGUGGAUCCCCCGGCGCCCGGCGGCUCGAGCCCGGGUAAGUGUUAAUAGUCUGCAUGCCGCCGGGCGCCAUGCCUGCAGGUCGACUCUAGAAAACAUG”, the binding signal is 5.76 log2 enrichment (interaction score).

Another assay concerns the target PUM1 PUF domain R4-DWS (Homo sapiens, UniProt Q14671 828-1176, N971D;H972W;Q975S). The assay is described as above. The conditions noted are these: tags: N-Gal4 AD-HA kept; label: inside an RPR1-promoter hybrid RNA with tandem MS2 sites; ssRNA. Put shortly:
as §1
Take “GGCUAGAACUAGUGGAUCCCCCGGCGCCCGGCGGCUCGAGCCCGGGUAAGUGUAUAUAGUCUGCAUGCCGCCGGGCGCCAUGCCUGCAGGUCGACUCUAGAAAACAUG”: the binding signal was 5.96 log2 enrichment (interaction score).

Turning to “GGCUAGAACUAGUGGAUCCCCCGGCGCCCGGCGGCUCGAGCCCGGGUAAGUGUAAAUAGUCUGCAUGCCGCCGGGCGCCAUGCCUGCAGGUCGACUCUAGAAAACAUG”, the binding signal was 2.39 log2 enrichment (interaction score).

As for “GGCUAGAACUAGUGGAUCCCCCGGCGCCCGGCGGCUCGAGCCCGGGUAAGUGUACAUAGUCUGCAUGCCGCCGGGCGCCAUGCCUGCAGGUCGACUCUAGAAAACAUG”, the binding signal was 2.51 log2 enrichment (interaction score).
